Target: ScBbc1
Test: SPOT peptide array binding signal intensity (averaged, normalized) (arbitrary units (background-subtracted, floor 0; scale differs between SH3 domains)); higher = stronger binding of the SH3 domain to the peptide
Experimental: (§1)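 GST-tagged SH3 domains from S. cerevisiae (Sc), A. gossypii (Ag), C. albicans (Ca) and S. pombe (Sp) were incubated at 10 ug/ml overnight at 4 C on cellulose SPOT membranes carrying 292 synthetic 15-mer peptides mined from the S. cerevisiae proteome (cysteines replaced by serines). Binding was detected with anti-GST antibody, HRP secondary and chemiluminescence, quantified with Genespotter, and reported as normalized spot intensities averaged over biological replicates.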

| Binder | SPOT peptide array binding signal intensity |
| --- | --- |
| NHSRSLFSLPGNQQS | 0.75 |

Target: ScBem1-D1
Test: as above
Experimental: as §1

| Binder | SPOT peptide array binding signal intensity |
| --- | --- |
| NHSRSLFSLPGNQQS | 6.5 |

Target: ScBzz1-D1
Test: as above
Experimental: as §1

| Binder | SPOT peptide array binding signal intensity |
| --- | --- |
| NHSRSLFSLPGNQQS | 10 |

Target: ScBzz1-D2
Test: as above
Experimental: as §1

| Binder | SPOT peptide array binding signal intensity |
| --- | --- |
| NHSRSLFSLPGNQQS | 10.5 |

Target: ScCyk3
Test: as above
Experimental: as §1

| Binder | SPOT peptide array binding signal intensity |
| --- | --- |
| NHSRSLFSLPGNQQS | 29.5 |

Target: ScFus1
Test: as above
Experimental: as §1

| Binder | SPOT peptide array binding signal intensity |
| --- | --- |
| NHSRSLFSLPGNQQS | 595 |

Target: ScHof1
Test: as above
Experimental: as §1

| Binder | SPOT peptide array binding signal intensity |
| --- | --- |
| NHSRSLFSLPGNQQS | 3.5 |

Target: ScHse1
Test: as above
Experimental: as §1

| Binder | SPOT peptide array binding signal intensity |
| --- | --- |
| NHSRSLFSLPGNQQS | 2940 |

Target: ScLsb1
Test: as above
Experimental: as §1

| Binder | SPOT peptide array binding signal intensity |
| --- | --- |
| NHSRSLFSLPGNQQS | 2.75 |

Target: ScLsb2
Test: as above
Experimental: as §1

| Binder | SPOT peptide array binding signal intensity |
| --- | --- |
| NHSRSLFSLPGNQQS | 7 |

Target: ScLsb3
Test: as above
Experimental: as §1

| Binder | SPOT peptide array binding signal intensity |
| --- | --- |
| NHSRSLFSLPGNQQS | 4 |

Target: ScLsb4
Test: as above
Experimental: as §1

| Binder | SPOT peptide array binding signal intensity |
| --- | --- |
| NHSRSLFSLPGNQQS | ≤ 0 |

Target: ScMyo3
Test: as above
Experimental: as §1

| Binder | SPOT peptide array binding signal intensity |
| --- | --- |
| NHSRSLFSLPGNQQS | 29.5 |

Target: ScMyo5
Test: as above
Experimental: as §1

| Binder | SPOT peptide array binding signal intensity |
| --- | --- |
| NHSRSLFSLPGNQQS | 67.2 |

Target: ScNbp2
Test: as above
Experimental: as §1

| Binder | SPOT peptide array binding signal intensity |
| --- | --- |
| NHSRSLFSLPGNQQS | 104 |

Target: ScPex13
Test: as above
Experimental: as §1

| Binder | SPOT peptide array binding signal intensity |
| --- | --- |
| NHSRSLFSLPGNQQS | ≤ 0 |

Target: ScRvs167
Test: as above
Experimental: as §1

| Binder | SPOT peptide array binding signal intensity |
| --- | --- |
| NHSRSLFSLPGNQQS | 17 |

Target: ScSho1
Test: as above
Experimental: as §1

| Binder | SPOT peptide array binding signal intensity |
| --- | --- |
| NHSRSLFSLPGNQQS | 1120 |

Target: ScSla1-D1-D2
Test: as above
Experimental: as §1

| Binder | SPOT peptide array binding signal intensity |
| --- | --- |
| NHSRSLFSLPGNQQS | 90.5 |

Target: ScSla1-D3
Test: as above
Experimental: as §1

| Binder | SPOT peptide array binding signal intensity |
| --- | --- |
| NHSRSLFSLPGNQQS | 2.25 |

Target: SpAbp1-D1
Test: as above
Experimental: as §1

| Binder | SPOT peptide array binding signal intensity |
| --- | --- |
| NHSRSLFSLPGNQQS | 196 |

Target: SpBbc1
Test: as above
Experimental: as §1

| Binder | SPOT peptide array binding signal intensity |
| --- | --- |
| NHSRSLFSLPGNQQS | 5.5 |

Target: SpBzz1-D1
Test: as above
Experimental: as §1

| Binder | SPOT peptide array binding signal intensity |
| --- | --- |
| NHSRSLFSLPGNQQS | 28 |

Target: SpBzz1-D2
Test: as above
Experimental: as §1

| Binder | SPOT peptide array binding signal intensity |
| --- | --- |
| NHSRSLFSLPGNQQS | 2.5 |

Target: SpCyk3
Test: as above
Experimental: as §1

| Binder | SPOT peptide array binding signal intensity |
| --- | --- |
| NHSRSLFSLPGNQQS | ≤ 0 |

Target: SpHof1
Test: as above
Experimental: as §1

| Binder | SPOT peptide array binding signal intensity |
| --- | --- |
| NHSRSLFSLPGNQQS | 176 |

Target: SpHof1-2
Test: as above
Experimental: as §1

| Binder | SPOT peptide array binding signal intensity |
| --- | --- |
| NHSRSLFSLPGNQQS | 10.8 |

Target: SpHof1-3
Test: as above
Experimental: as §1

| Binder | SPOT peptide array binding signal intensity |
| --- | --- |
| NHSRSLFSLPGNQQS | 992 |

Target: SpHse1
Test: as above
Experimental: as §1

| Binder | SPOT peptide array binding signal intensity |
| --- | --- |
| NHSRSLFSLPGNQQS | 1960 |

Target: SpLsb1
Test: as above
Experimental: as §1

| Binder | SPOT peptide array binding signal intensity |
| --- | --- |
| NHSRSLFSLPGNQQS | 27.5 |

Target: SpLsb4
Test: as above
Experimental: as §1

| Binder | SPOT peptide array binding signal intensity |
| --- | --- |
| NHSRSLFSLPGNQQS | 20 |

Target: SpMyo1
Test: as above
Experimental: as §1

| Binder | SPOT peptide array binding signal intensity |
| --- | --- |
| NHSRSLFSLPGNQQS | 72.5 |

Target: SpNbp2
Test: as above
Experimental: as §1

| Binder | SPOT peptide array binding signal intensity |
| --- | --- |
| NHSRSLFSLPGNQQS | 125 |

Target: SpPex13
Test: as above
Experimental: as §1

| Binder | SPOT peptide array binding signal intensity |
| --- | --- |
| NHSRSLFSLPGNQQS | 7 |

Target: SpRvs167
Test: as above
Experimental: as §1

| Binder | SPOT peptide array binding signal intensity |
| --- | --- |
| NHSRSLFSLPGNQQS | 75 |

Target: SpSla1-D1-D2
Test: as above
Experimental: as §1

| Binder | SPOT peptide array binding signal intensity |
| --- | --- |
| NHSRSLFSLPGNQQS | 3 |

Target: SpSla1-D3
Test: as above
Experimental: as §1

| Binder | SPOT peptide array binding signal intensity |
| --- | --- |
| NHSRSLFSLPGNQQS | 13.5 |

Reference: the supplement of paper PMC4466140
